Results filed as inconclusive are left out. A number with no mark means an inactive call. Activity calls are given as the source filed them. The call rests on the fitted dose curve; in most records, active means well fitted cell-killing curve with a large enough effect; inconclusive means small, poorly fitted or top-dose-only effect, or effect the other way; inactive means flat fitted curve, though single readings scatter.

What all share (assay): Primary qHTS to identify gynecologic anti-cancer compounds using libraries of approved drugs and bioactive compounds (AID 1345084); further: nearly all actives have a fitted effect of over 55% in size
For orientation: In qHTS, concentration-response curves come from the screen itself.

One assay has as its system C33A. The note with it: Gynecologic cancer cell panel viability, ATPlite luminescence, 48 h; series mostly up to 57.5 µM. The method in brief: (§1)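 Measured: luminescence after ATPlite addition (15 min, RT). Exposure: 48 h, 37 C, 5% CO2.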
In another assay the test system is CAOV3. The note with it: Gynecologic cancer cell panel viability, ATPlite luminescence, 48 h; series mostly up to 57.5 µM. The method in brief: as §1
A general note: Cellular ATP, detected with luciferase, serves as a proxy for viable cell number.

In a further assay the test system is CASKI. The note with it: Gynecologic cancer cell panel viability, ATPlite luminescence, 48 h; series mostly up to 57.5 µM. The method in brief:
as §1

The test system of another assay is Es-2. The note with it: Gynecologic cancer cell panel viability, ATPlite luminescence, 48 h; series mostly up to 57.5 µM. The method in brief:
as §1

For the next assay, the system named is HeLa. The note with it: Gynecologic cancer cell panel viability, ATPlite luminescence, 48 h; series mostly up to 57.5 µM. The method in brief:
as §1

The test system of another assay is Hek293T. The note with it: Gynecologic cancer cell panel viability, ATPlite luminescence, 48 h, control line for the selectivity index; series mostly up to 57.5 µM. The method in brief: as §1
In the next assay the test system is JEG-3. The note with it: Gynecologic cancer cell panel viability, ATPlite luminescence, 48 h; series mostly up to 57.5 µM. The gist of the method: as §1
The subject of another assay is OV90. The note with it: Gynecologic cancer cell panel viability, ATPlite luminescence, 48 h; series mostly up to 57.5 µM. The gist of the method:
as §1

Another assay concerns PA-1. The note with it: Gynecologic cancer cell panel viability, ATPlite luminescence, 48 h; series mostly up to 57.5 µM. The gist of the method:
as §1

The test system of the next assay is Tov112D. The note with it: Gynecologic cancer cell panel viability, ATPlite luminescence, 48 h; series mostly up to 57.5 µM. The gist of the method: as §1
A further assay relates to SKOV3. The note with it: Gynecologic cancer cell panel viability, ATPlite luminescence, 48 h; series mostly up to 57.5 µM. The gist of the method:
as §1

A further assay concerns Tov-21-G. The note with it: Gynecologic cancer cell panel viability, ATPlite luminescence, 48 h; series mostly up to 57.5 µM. The method in brief: as §1
Potency means the concentration at half of the fitted maximal effect.

Regarding `CC(C)[C@@H](CS(=O)(=O)C(C)C)N1C(=O)[C@@](C)(CC(=O)O)C[C@H](c2cccc(Cl)c2)[C@H]1c1ccc(Cl)cc1`, the Potency result in the assay with C33A, in the assay with CAOV3, in the assay on CASKI, in the assay with Es-2, with HeLa and in the assay with Hek293T was “inactive” in each case. Moreover, the Potency result with JEG-3, with OV90 and in the assay with Tov112D was “inactive” in each case. The Potency in the assay on PA-1 was 4.47 µM (active).
With `C=C(C(=O)O)C1CC2=C(C)CCCC2(C)C[C@@H]1O` (stereo partly drawn), the Potency result in the assay with C33A, in the assay on CAOV3, in the assay on CASKI, in the assay with Es-2, with HeLa and in the assay with Hek293T was “inactive” each time. The Potency result in the assay with JEG-3, in the assay on OV90, in the assay with SKOV3, in the assay with Tov-21-G and in the assay on Tov112D was “inactive” in each case.
In the case of `CC(C)(C)NS(=O)(=O)c1cncc(-c2cc(F)c3nc(N)nn3c2)c1`, the Potency result in the assay with C33A, with CAOV3, in the assay on CASKI, in the assay on Es-2, with HeLa and in the assay on Hek293T was “inactive” throughout. For the same compound, the Potency entry in the assay on JEG-3, with OV90, in the assay on SKOV3, in the assay with Tov-21-G and with Tov112D was “inactive” in each case.
Turning to `COc1cc2oc(-c3ccc(O)cc3O)cc2c(OC)c1CC=C(C)C`, the Potency entry with C33A, with CAOV3, in the assay with CASKI, with Es-2, in the assay on HeLa and in the assay with Hek293T was “inactive” each time. Besides, the Potency result with JEG-3, in the assay with OV90, with SKOV3, in the assay on Tov-21-G and in the assay on Tov112D was “inactive” throughout.
For the compound `COc1nc2sc(C(=O)NC3CC3)c(N)c2c(C)c1Cl`, the Potency result in the assay on C33A, with CAOV3, in the assay on CASKI, in the assay with Es-2, in the assay with HeLa and in the assay with Hek293T was “inactive” each time. Besides, the Potency entry in the assay on JEG-3, with OV90, with PA-1, with Tov-21-G and with Tov112D was “inactive” throughout.
`CC1(C)CC[C@]2(C(=O)O)CC[C@]3(C)C(=CCC4[C@@]5(C)C[C@@H](O)[C@H](O)C(C)(C)C5CC[C@]43C)C2C1` (stereo partly drawn): the Potency result in the assay on C33A, in the assay on CAOV3, in the assay with CASKI, in the assay on Es-2, in the assay on HeLa and with Hek293T was “inactive” throughout. Further, the Potency result in the assay on JEG-3, with OV90, in the assay with PA-1, with Tov-21-G and in the assay on Tov112D was “inactive” each time.
On to `O=C1NC2CCc3nc4ccccc4c(=O)n3C2=Nc2ccccc21` (stereo not drawn), for which the Potency entry in the assay on C33A, in the assay with CAOV3, in the assay with CASKI, in the assay with Es-2, in the assay on HeLa and in the assay on Hek293T was “inactive” throughout. The Potency result in the assay with JEG-3, with OV90, in the assay on SKOV3, in the assay with Tov-21-G and in the assay on Tov112D was “inactive” each time.
With `O=C(Cc1ccc(-c2ccccc2)cc1)NC1CCC1`, the Potency result with C33A, with CAOV3, in the assay on CASKI, in the assay on Es-2, with HeLa and in the assay on Hek293T was “inactive” in each case. In addition, the Potency result in the assay on JEG-3, in the assay with OV90, in the assay with PA-1, with Tov-21-G and with Tov112D was “inactive” throughout.
`CC(C)[C@@H]1C(=O)N(S(C)(=O)=O)[C@@H]2CCN(C(=O)/C=C/CN3CCCCC3)[C@H]21`: the Potency entry in the assay with C33A, in the assay with CAOV3, with CASKI, with Es-2, in the assay on HeLa and in the assay on Hek293T was “inactive” in each case. In addition, the Potency result in the assay on JEG-3, with OV90, with PA-1, in the assay on Tov-21-G and in the assay with Tov112D was “inactive” throughout.
Regarding `CC1=CC(=O)CC(C)(C)[C@@]1(O)CC[C@@H](C)O[C@@H]1O[C@H](CO)[C@@H](O)[C@H](O)[C@H]1O`, the Potency result in the assay with C33A, in the assay with CAOV3, in the assay on CASKI, with Es-2, in the assay on HeLa and in the assay with Hek293T was “inactive” each time. Also, the Potency entry in the assay with JEG-3, in the assay on OV90, with SKOV3, with Tov-21-G and in the assay with Tov112D was “inactive” throughout.
For the compound `CC(C)(C)OC(=O)N1CCC(OCc2nc(-c3ccncc3)no2)CC1`, the Potency result in the assay with C33A, with CAOV3, with CASKI, in the assay with Es-2, in the assay on HeLa and with Hek293T was “inactive” each time. Besides, the Potency result with JEG-3, in the assay with OV90, in the assay with PA-1 and with Tov112D was “inactive” each time.
For `C=C(C(=O)O)[C@@H]1CC[C@@]2(C)CC[C@H](O)[C@@]2(C(C)=O)C1`, the Potency entry with C33A, in the assay on CAOV3, with CASKI, with Es-2, in the assay on HeLa and in the assay with Hek293T was “inactive” in each case. In addition, the Potency entry with JEG-3, with OV90, in the assay on PA-1, with Tov-21-G and in the assay with Tov112D was “inactive” each time.
Take `C/C=C(\C)C(=O)O[C@H]1[C@@H](O[C@]2(COC(=O)CC(C)C)O[C@H](COC(=O)C(C)CC)[C@@H](OC(C)=O)[C@@H]2O)O[C@H](COC(C)=O)[C@@H](O)[C@@H]1O` (stereo partly drawn): the Potency entry in the assay with C33A, with CAOV3, in the assay with CASKI, in the assay on Es-2, in the assay on HeLa and in the assay on Hek293T was “inactive” each time. Also, the Potency entry in the assay on JEG-3, in the assay with OV90, with SKOV3, with Tov-21-G and in the assay on Tov112D was “inactive” each time.
For the compound `C/C(=C\C=C\C(C)C1CCC2(C)C3CCC4C(C)(C)C(=O)CCC45CC35CCC12C)C(=O)O` (stereo not drawn), the Potency entry with C33A, in the assay with CAOV3, in the assay on CASKI, in the assay with Es-2, with HeLa and in the assay on Hek293T was “inactive” in each case. In addition, the Potency result in the assay on JEG-3, with OV90, in the assay on SKOV3, in the assay with Tov-21-G and with Tov112D was “inactive” in each case.
With `CC(=O)c1ccc2c(c1)C(O)C(C(C)(C)O)O2` (stereo not drawn), the Potency entry in the assay on C33A, in the assay with CAOV3, in the assay with CASKI, in the assay with Es-2, with HeLa and in the assay on Hek293T was “inactive” in each case. The Potency entry with JEG-3, in the assay with OV90, with PA-1, with Tov-21-G and in the assay with Tov112D was “inactive” throughout.

(Values after PubChem BioAssay (NCATS).)
